The values that follow come from PubChem BioAssay (NCATS).

Test [1] concerns the target Alpha-galactosidase A (Homo sapiens) (UniProt P06280). The experiment in a line: Counterscreen for Glucocerebrosidase Inhibitors: qHTS Assay for Human alpha-Galactosidase at pH 4.5 (AID 992). Further: 0% is about no effect. An outline of the steps:
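Read-out is 4-methylumbelliferone fluorescence (365 nm excitation, 440 nm emission) after a pH 10 NaOH/glycine stop. Reactions held 2 nM enzyme and 80 uM substrate at pH 4.5 for 20 min at room temperature.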
For orientation: The purpose of a counterscreen is to sort out artefacts and off-target activity.

In test [2] the target is alpha-glucosidase (Oryza sativa, rice) (UniProt Q653V4). Put plainly: Counterscreen for Glucocerebrosidase Inhibitors: qHTS Assay for Rice alpha-Glucosidase at pH 5.0 (AID 997).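 Further: 0% = full activity with enzyme and -100% = basal without enzyme.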 An outline of the steps:
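Rice alpha-glucosidase (4 nM final) with 400 uM 4-methylumbelliferyl-alpha-D-glucopyranoside in citrate buffer pH 5.0, 20 min at room temperature, stopped at pH 10; fluorescence 365/440 nm, compounds 0.7 nM–77 uM, AC50 from Hill fits.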

A short description of test [3]: qHTS Assay for Lipid Storage Modulators (AID 1519; calls by dose curve; on activity change, negative = inhibition: on the % scale 0 is the no-effect control and ±100 the full control effect). Particulars: Drosophila S3 cells, BODIPY lipid droplet/cell ratio, laser cytometry, cells loaded with oleic acid. An outline of the steps: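 Cells seeded at 5,000 per well were treated with compounds over a concentration series and loaded with oleic acid (400 uM, as added). Lipid droplet fluorescence (488 nm excitation, 500-530 nm channel) was read by laser-scanning cytometry and normalized to 20 uM Triacsin C.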
(In general: qHTS replaces the single test concentration by a dilution series.)

The nature of test [4]: Cell Viability - LYMP2-020 (AID 986).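 Further: plate controls were DMSO only for no effect and tetraoctylammonium bromide at 92 µM for full effect; nearly all actives have a fitted effect of over 55% in size.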 In short, it runs like this: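 Human lymphoblastoid LYMP2-020 cells (2500/well) preincubated 5 h at 37 C, then treated 24 h at 37 C. Viability measured as intracellular ATP by CellTiter-Glo luminescence after 30 min at room temperature; AC50 from Hill fits.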
Test [5] in a line: Cell Viability - LYMP2-022 (AID 987).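 Further: 0% = DMSO alone and full effect = tetraoctylammonium bromide at 92 µM; nearly all actives have a fitted effect of over 55% in size.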 An outline of the steps: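 LYMP2-022 lymphoblastoid cells (2500/well, complete medium) were treated with compounds for 24 hours at 37 C; intracellular ATP was then read by CellTiter-Glo luminescence after 30 min at room temperature. AC50 values were derived from Hill-equation fits.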
Test [6] in a line: Cell Viability - LYMP2-024 (AID 988).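 Further: plate controls were DMSO only for no effect and 92 µM tetraoctylammonium bromide for full effect; nearly all actives have a fitted effect of over 60% in size.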 An outline of the steps: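 Human lymphoblastoid LYMP2-024 cells (2500/well) rested 5 hr, then treated with compound for 24 hr at 37 C in complete medium. Viability was measured as intracellular ATP by CellTiter-Glo luminescence. AC50 values came from Hill-equation fits.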
Test [7] can be described thus: Cell Viability - LYMP2-026 (AID 989). Further: on the % scale 0 is the no-effect control and ±100 the full control effect; nearly all actives have a fitted effect of over 50% in size. In short, it runs like this: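 Human lymphoblastoid LYMP2-026 cells, 2500/well, exposed to compound 24 h at 37 C in complete medium. Viability as intracellular ATP by CellTiter-Glo luminescence; AC50 from Hill fits of qHTS concentration-response.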
Test [8] is described as follows: Cell Viability - LYMP1-002 - Assay at 24 hr (AID 993). Further: on the % scale 0 is the no-effect control and ±100 the full control effect. In short, it runs like this:
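Human lymphoblastoid LYMP1-002 cells (2500/well) treated 24 h at 37 °C; viability as intracellular ATP by CellTiter-Glo luminescence. Tetraoctylammonium bromide as positive control; AC50 from Hill-equation fits of qHTS concentration-response.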

Test [9] in a line: Cell Viability - LYMP1-002 - Assay at 40 hr (AID 994). Further: nearly all actives have a fitted effect of over 60% in size. Further: potency means the concentration at half of the fitted maximal effect. In short, it runs like this: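 LYMP1-002 human lymphoblastoid cells (2500/well, complete medium) were treated with compounds for 40 hr at 37 C. Intracellular ATP was measured by CellTiter-Glo luminescence, and AC50 values came from Hill-equation fits of concentration-response data; tetraoctylammonium bromide was the positive control.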

[10] abbreviates: measured here: cell count channel max response.
The mark [11] stands for this setting: measured here: lipid channel max response.

The structures appear in SMILES notation. Values joined by “and” are separate entries in the source; they are usually repeats but may differ in a detail not shown here. Identical values can stand only once. Results filed as inconclusive are left out. Active and inactive are the calls of the source. Unless noted, the call rests on the fitted dose curve; in most records, active means well fitted curve in the direction sought with a large enough effect; inconclusive means small, poorly fitted or top-dose-only effect, or another doubt; inactive means no such curve, though single readings can be large; an effect the other way counts as inactive or inconclusive.

Sequence of Alpha-galactosidase A (Homo sapiens) (P06280 whole entry, looked up): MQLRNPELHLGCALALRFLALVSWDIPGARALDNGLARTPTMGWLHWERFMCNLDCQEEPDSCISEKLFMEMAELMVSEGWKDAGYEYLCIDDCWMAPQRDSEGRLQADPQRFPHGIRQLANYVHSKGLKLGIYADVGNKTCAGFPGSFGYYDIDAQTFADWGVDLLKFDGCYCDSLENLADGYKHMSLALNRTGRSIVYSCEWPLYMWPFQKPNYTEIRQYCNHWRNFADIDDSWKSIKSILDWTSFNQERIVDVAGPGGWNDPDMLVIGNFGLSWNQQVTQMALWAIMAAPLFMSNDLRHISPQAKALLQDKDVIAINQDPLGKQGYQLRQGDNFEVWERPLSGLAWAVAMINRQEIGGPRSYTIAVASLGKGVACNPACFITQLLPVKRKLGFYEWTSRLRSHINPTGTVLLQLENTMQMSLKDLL

Turning to `C[C@](N)(Cc1ccc(O)c(O)c1)C(=O)O`, the molecule was classed as inactive in test [1] and in test [2]. The activity change, negative = inhibition in [3] (at 57.5 µM (top of the series)) is 1.88% (inactive). In addition, the values for the max response in test [3] (setting [10]) and in test [3] (setting [11]) were 48.1% and 42%, respectively.

In the case of `OCCN(CCO)c1nc(N2CCCCC2)c2nc(N(CCO)CCO)nc(N3CCCCC3)c2n1`, in test [2], the molecule was called inactive. Also, the activity change, negative = inhibition in test [3] (at 25.7 µM (top of the series)) is -0.0376% (inactive). The max response in test [3] (setting [10]) is -18.6%; in test [3] (setting [11]), -17.7%.

Regarding `O=C(Nc1ccc([N+](=O)[O-])cc1Cl)c1cc(Cl)ccc1O`, the molecule was classed as inactive in test [1] and in test [2].

For `CCc1cccc2c3c([nH]c12)C(CC)(CC(=O)O)OCC3` (stereo not given), the result in test [1] and in test [2] was inactive. For the same molecule, in [3] (at 57.5 µM (top of the series)), the activity change, negative = inhibition was 2.38% (inactive) and -6.74% (inactive). In addition, the max response in test [3] (setting [10]) was 1.96% and -60.6%; in test [3] (setting [11]), 5.72% and -61.2%.

Turning to `Cn1c(=O)c2[nH]cnc2n(C)c1=O`, the molecule was classed as inactive in [4], in test [5], in [6], in [7], in [1] and in test [8]. Further, the call in test [2] was inactive. In test [9], the Potency entry is “inactive”.

Consider `CC[N+](CC)(CC)CCOc1cccc(OCC[N+](CC)(CC)CC)c1OCC[N+](CC)(CC)CC`, for which the outcome in test [1] and in test [2] was inactive.

As to `Cc1cc(C(C)(C)C)cc(C)c1CC1=NCCN1`, the call in [1] and in test [2] was inactive.

For the molecule `CN1C(C(=O)Nc2ccccn2)=C(O)c2ccccc2S1(=O)=O`, the molecule was classed as inactive in test [1] and in test [2]. For the same molecule, in [3] (at 25.7 µM (top of the series)), the activity change, negative = inhibition is -1.27% (inactive). In addition, the values for the max response in test [3] (setting [10]) and in test [3] (setting [11]) were -1.41% and -3.03%, respectively.

As for `COc1ccc2[nH]cc(CCNC(C)=O)c2c1`, the outcome in test [4], in test [5], in test [6], in [7], in [1] and in test [8] was inactive. In addition, the molecule was called inactive in test [2]. In [9], the Potency entry is “inactive”. The activity change, negative = inhibition in test [3] (at 25.7 µM (top of the series)) is 1.02% (inactive); in [3] (at 57.5 µM (top of the series)), 11.3% (inactive) and -5.62% (inactive) and 7.48% (inactive).

For `CCOC(=O)c1ncn2c1CN(C)C(=O)c1cc(F)ccc1-2`, the molecule was called inactive in [1] and in test [2]. In test [3] (at 57.5 µM (top of the series)), the activity change, negative = inhibition was -0.292% (inactive). Moreover, the max response in test [3] (setting [10]) is 20.1%; in test [3] (setting [11]) it was 21.2%.

For `O=C(C1CCCCC1)N1CC(=O)N2CCc3ccccc3C2C1` (stereo not given), the call in [1] and in test [2] was inactive. Also, the activity change, negative = inhibition in test [3] (at 57.5 µM (top of the series)) is 2.76% (inactive). The max response is -17.9% in [3] (setting [10]) and -16.6% in test [3] (setting [11]).

Consider `CN(C)C(=O)C(CCN1CCC(O)(c2ccc(Cl)cc2)CC1)(c1ccccc1)c1ccccc1`, for which the result in [1] and in [2] was inactive.

For `CC(COc1ccccc1)N(CCCl)Cc1ccccc1` (stereo not given), the molecule was classed as inactive in [8]. In addition, in test [9], the Potency result is “inactive”. Besides, the activity change, negative = inhibition in test [3] (at 57.5 µM (top of the series)) was 6.18% (inactive). For the same molecule, the figures for the max response in test [3] (setting [10]) and in test [3] (setting [11]) were 11.9% and 23.2%, respectively.

As to `O=c1[nH]cc(F)c(=O)[nH]1`, the molecule was called inactive in test [4], in test [6], in [7], in test [1], in test [8] and in test [2]. Also, in test [3] (at 57.5 µM (top of the series)), the activity change, negative = inhibition was 6.92% (inactive) and -0.382% (inactive). In addition, the max response is 3.09% and 58.9% in test [3] (setting [10]); 12.8% and 58.3% in test [3] (setting [11]).

Turning to `COc1cc2c(c(OC)c1OC)-c1ccc(OC)c(=O)cc1[C@@H](NC(C)=O)CC2`, the call in test [1] and in test [2] was inactive. Besides, the Potency in test [9] was 0.0316 µM (active).

As for `Cn1ccc2cc3c(cc21)CCN3C(=O)Nc1cccnc1`, the outcome in test [1] and in test [2] was inactive.

For the molecule `CCCCc1oc2ccccc2c1C(=O)c1cc(I)c(OCCN(CC)CC)c(I)c1`, the result in [1] and in [2] was inactive. Besides, the activity change, negative = inhibition in [3] (at 57.5 µM (top of the series)) was -1.96% (inactive). Also, the max response in [3] (setting [10]) was 0.489%; in test [3] (setting [11]), 1.02%.

Consider `Cc1cn([C@H]2C[C@H](N=[N+]=[N-])[C@@H](CO)O2)c(=O)[nH]c1=O`, for which the outcome in [4], in [5], in test [6], in test [7] and in [8] was inactive. Further, in [9], the Potency result was “inactive”.

On to `Cc1ccccc1N1C(=O)c2cc(S(N)(=O)=O)c(Cl)cc2NC1C` (stereo not given), for which the result in test [1] and in test [2] was inactive. Moreover, the activity change, negative = inhibition in [3] (at 57.5 µM (top of the series)) is 5.05% (inactive) and -0.764% (inactive). Further, the max response in test [3] (setting [10]) is 11.3% and 51.4%; in [3] (setting [11]) it was 18.3% and 52%.

`NC(=O)NO`: the molecule was called inactive in test [1] and in test [2]. Moreover, the activity change, negative = inhibition in test [3] (at 57.5 µM (top of the series)) is 7.16% (inactive). Also, the max response stood at 21% in test [3] (setting [10]) and 26.4% in test [3] (setting [11]).
